# Reference: PubChem BioAssay (NCATS)
# Where “and” joins values, the source holds several entries; their conditions need not be identical. Equal entries are not always repeated. Records with an inconclusive call do not appear. Where a call stands in place of a potency, no number is given. Unmarked numbers belong to inactive results. Calls of active or inactive are those of the source. Calls follow the shape of the dose curve; as a rule, active = well fitted inhibition curve with a large enough effect; inconclusive = small, poorly fitted or top-dose-only effect; inactive = flat fitted curve, though single readings scatter.
# Legend:
# KB-3-1 = experiment: Cytotoxic Profiling of Annotated Libraries Using Quantitative High-Throughput Screening (AID 1296008); conditions: Five cell lines viability, CellTiter-Glo ATP luminescence, 48-72 h; max response: hits give low values
# In short: (§1)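 Cytotoxicity was measured as CellTiter-Glo ATP luminescence, read after 10 min at room temperature. Compound treatment of the cells lasted 48 or 72 hr at 37 degrees Celsius in a qHTS format.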
# NIH3T3 [1] = experiment: as above; conditions: Five cell lines viability, CellTiter-Glo ATP luminescence, 48-72 h; max response: hits give low values
# In short: as §1
# MCC-13 = experiment: qHTS assay to identify novel small-molecules to repurpose for Merkel cell carcinoma treatment (AID 1296009); conditions: MCC and control cell lines, CellTiter-Glo viability, 72 h; series mostly up to 46 µM
# In short: (§2)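 72 hr, 37 degree celsius; NPC 8-pt / MIPE 11-pt dose response; compound pinned in DMSO; CellTiter-Glo, 10 min RT, luminescence; normalized to no-cell and DMSO controls.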
# MCC-26 = experiment: as above; conditions: MCC and control cell lines, CellTiter-Glo viability, 72 h; series mostly up to 46 µM
# In short: as §2
# MKL-1 = experiment: as above; conditions: MCC and control cell lines, CellTiter-Glo viability, 72 h; series mostly up to 46 µM
# In short: as §2
# MKL-2 = experiment: as above; conditions: MCC and control cell lines, CellTiter-Glo viability, 72 h; series mostly up to 46 µM
# In short: as §2
# UISO = experiment: as above; conditions: MCC and control cell lines, CellTiter-Glo viability, 72 h; series mostly up to 46 µM
# In short: as §2
# HACAT = experiment: as above; conditions: MCC and control cell lines, CellTiter-Glo viability, 72 h; at 44.8 µM (top of the series) unless noted
# In short: as §2
# NIH3T3 [2] = experiment: as above; conditions: MCC and control cell lines, CellTiter-Glo viability, 72 h; at 44.8 µM (top of the series) unless noted
# In short: as §2
# HEK293T = experiment: as above; conditions: MCC and control cell lines, CellTiter-Glo viability, 72 h; at 44.8 µM (top of the series) unless noted
# In short: as §2
# Also: nearly all actives have a fitted effect of over 60% in size.
# Potency is read from the fitted curve at half-maximal effect.
smiles,measurement,setting,value
NC(=O)c1ncn([C@@H]2O[C@H](CO)[C@@H](O)[C@H]2O)c1N,max response,KB-3-1,12%
same,max response,NIH3T3 [1],-10.7%
same,Potency,MCC-13,inactive
same,Potency,MCC-26,inactive
same,Potency,MKL-1,inactive
same,Potency,MKL-2,inactive
same,Potency,UISO,inactive
COc1ccccc1O,max response,KB-3-1,-18.3% and -7.82%
same,max response,NIH3T3 [1],-2.65%
same,Potency,MCC-13,inactive
same,Potency,MCC-26,inactive
same,Potency,MKL-1,inactive
same,Potency,MKL-2,inactive
same,Potency,UISO,inactive
OCCN1CCN(CCCN2c3ccccc3Sc3ccc(Cl)cc32)CC1,max response,KB-3-1,-16%
same,Potency,MCC-26,26.6 µM (active)
same,Potency,UISO,26.6 µM (active)
Nc1ncnc2c1ncn2[C@@H]1O[C@H](CO)[C@@H](O)[C@H]1O,max response,KB-3-1,15.4%
same,outcome,HACAT,inactive
same,Potency,MCC-13,inactive
same,Potency,MCC-26,inactive
same,Potency,MKL-1,inactive
same,Potency,UISO,inactive
CCOC(CN1CCN(CC(C)C(=O)c2ccccc2)CC1)c1ccccc1 (stereo not drawn),max response,NIH3T3 [1],-6.68%
same,outcome,NIH3T3 [1],inactive
same,outcome,HACAT,inactive [at 17.4 µM]
same,Potency,MCC-13,inactive
same,Potency,MCC-26,inactive
same,Potency,MKL-1,inactive
same,Potency,MKL-2,inactive
same,outcome,NIH3T3 [2],inactive
same,Potency,UISO,inactive
Cc1ccc2nc(N)[nH]c(=O)c2c1Sc1ccncc1,max response,KB-3-1,-5.1%
same,Potency,NIH3T3 [1],2.37 µM (active) and 6.51 µM (active)
same,Potency,MCC-26,inactive
same,Potency,MKL-1,inactive
Cc1cc2nc3c(=O)[nH]c(=O)nc-3n(C[C@H](O)[C@H](O)[C@H](O)CO)c2cc1C,max response,KB-3-1,-1.52% and 0.485%
same,max response,NIH3T3 [1],4.08%
same,Potency,MCC-13,inactive
same,Potency,MCC-26,inactive
same,Potency,MKL-1,inactive
same,Potency,MKL-2,inactive
same,Potency,UISO,inactive
CNCCCC1c2ccccc2C=Cc2ccccc21,max response,KB-3-1,6.95%
same,Potency,MCC-13,inactive
same,Potency,MCC-26,inactive
same,Potency,MKL-2,21.1 µM (active)
same,Potency,UISO,inactive
O=C(CCCN1CCN(c2ccccn2)CC1)c1ccc(F)cc1,max response,KB-3-1,7.83% and 2.47%
same,max response,NIH3T3 [1],-7% and 0.386%
same,Potency,MCC-13,inactive
same,Potency,MCC-26,inactive
same,Potency,MKL-1,inactive
same,Potency,MKL-2,inactive
CN(C)CC[C@@H](c1ccc(Cl)cc1)c1ccccn1,max response,KB-3-1,-22.8%
same,outcome,NIH3T3 [1],inactive
same,Potency,MCC-13,inactive
same,Potency,MCC-26,inactive
same,Potency,MKL-1,inactive
same,Potency,MKL-2,inactive
same,outcome,NIH3T3 [2],inactive
same,Potency,UISO,inactive
O=c1[nH]c(=O)c2[nH]c(=O)[nH]c2[nH]1,max response,KB-3-1,23.1% and -16.9%
same,outcome,NIH3T3 [1],inactive
same,"activity change, negative = cytotoxicity",MCC-13,-1.19% [at 9.22 µM]
same,"activity change, negative = cytotoxicity",MCC-26,-17% [at 9.22 µM]
same,"activity change, negative = cytotoxicity",MKL-1,-12.1% [at 9.22 µM]
same,"activity change, negative = cytotoxicity",MKL-2,7.3% [at 9.22 µM]
same,outcome,NIH3T3 [2],inactive [at 9.27 µM]
same,"activity change, negative = cytotoxicity",UISO,-5.4% [at 9.22 µM]
CN(C)CCCN1c2ccccc2Sc2ccc(Cl)cc21,max response,KB-3-1,-6.48%
same,Potency,MKL-1,23.7 µM (active)
O=c1[nH]cnc2c1ncn2[C@@H]1O[C@H](CO)[C@@H](O)[C@H]1O,max response,NIH3T3 [1],0.16%
same,outcome,NIH3T3 [1],inactive
same,outcome,HACAT,inactive
same,outcome,HEK293T,inactive
same,Potency,MCC-13,inactive
same,Potency,MCC-26,inactive
same,Potency,MKL-1,inactive
same,Potency,MKL-2,inactive
same,outcome,NIH3T3 [2],inactive
same,Potency,UISO,inactive
COc1ccc(S(=O)(=O)Nc2nnc(CC(C)C)s2)cc1,max response,KB-3-1,-8.69% and 6.78%
same,max response,NIH3T3 [1],-3.07%
same,Potency,MCC-13,inactive
same,Potency,MCC-26,inactive
same,Potency,MKL-1,inactive
same,Potency,MKL-2,inactive
same,Potency,UISO,inactive
CC/C=C(\C(=O)N[C@@H]1C(=O)N2C(C(=O)OCOC(=O)C(C)(C)C)=C(COC(N)=O)CS[C@H]12)c1csc(N)n1,max response,KB-3-1,-16.1% and -3.61%
same,max response,NIH3T3 [1],-1.08%
same,Potency,MCC-13,inactive
same,Potency,MCC-26,inactive
same,Potency,MKL-1,inactive
same,Potency,MKL-2,inactive
same,Potency,UISO,inactive
CCN(CC)CCSC(=O)C(c1ccccc1)c1ccccc1,max response,KB-3-1,12.2% and -4.64%
same,max response,NIH3T3 [1],-1.72%
same,Potency,MCC-13,inactive
same,Potency,MCC-26,inactive
same,Potency,MKL-1,inactive
same,Potency,UISO,inactive
CCN(CC)CCNC(=O)c1c(C)[nH]c(/C=C2\C(=O)Nc3ccc(F)cc32)c1C,max response,KB-3-1,-5.42%
same,max response,NIH3T3 [1],-10.6%
same,Potency,MCC-13,23.7 µM (active)
same,Potency,MKL-1,2.99 µM (active)
same,Potency,MKL-2,2.99 µM (active)
same,Potency,UISO,11.9 µM (active)
CC(CN1c2ccccc2Sc2ccccc21)N(C)C (stereo not drawn),max response,KB-3-1,7.29%
same,Potency,MCC-13,inactive
same,Potency,MCC-26,inactive
same,Potency,MKL-1,inactive
same,Potency,MKL-2,inactive
